Drawing on PubChem BioAssay (EPA / NIEHS), this text covers AC50 and outcome for one compound.

Structures are written as SMILES. Several values for one entry are separate records, joined by “and”; a condition that tells them apart may be missing. Identical values can stand only once. A structure can be active in one record and inactive in another. Activity calls are given as the source filed them. How the source made its calls: active means hit-call score of the fitted dose curve at least 0.9, where 1 is the maximum; inactive means score below 0.9.

As usually defined, the AC50 is the concentration at which the activity in the assay is half-maximal.

Read-out in test [1]: Actin alpha 1 (ACTA1), ACTA1 (gene 58)
The experiment in a line: BSK_MyoF_ACTA1: BioMAP Diversity Plus: MyoF Assay for Actin alpha 1 (ACTA1) Biomarker Activity (AID 2284244). To be noted: primary human lung fibroblasts. A digest of the protocol:
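Measured by ELISA: alpha-smooth muscle actin in human primary lung fibroblasts 24 h after dosing, with DMSO as baseline and upward signal change as the fitted direction.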

Read-out in test [2]: Interleukin 2 (IL2), IL2 (gene 3558)
The experiment in a line: BSK_BT_xIL2: BioMAP Diversity Plus: BT Assay for Interleukin 2 (IL2) Biomarker Activity (AID 2284245). To be noted: primary human B cells with PBMC. A digest of the protocol:
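Secreted interleukin-2 from human B cell/PBMC co-cultures, measured 24 h post-dosing by Luminex multiplex immunoassay. Upward-direction curve fitting against DMSO baseline.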

Read-out in test [3]: Basic fibroblast growth factor (bFGF), FGF2 (gene 2247)
The experiment in a line: BSK_MyoF_bFGF: BioMAP Diversity Plus: MyoF Assay for Basic fibroblast growth factor (bFGF) Biomarker Activity (AID 2284246). To be noted: primary human lung fibroblasts. A digest of the protocol: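 In this multiplexed cell system, lung fibroblasts (human primary) receive test chemical for 24 h before ELISA detection of bFGF; DMSO defines baseline and the analysis direction is positive.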

Read-out in test [4]: Collagen IV, COL4A1 (gene 1282)
The experiment in a line: BSK_MyoF_CollagenIV: BioMAP Diversity Plus: MyoF Assay for Collagen IV Biomarker Activity (AID 2284247). To be noted: primary human lung fibroblasts. A digest of the protocol: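 Activity is scored as a signal increase over DMSO in an ELISA for Collagen IV, measured on human lung fibroblasts at 24 h after chemical treatment. Cytotoxicity is checked in parallel cultures by sulforhodamine B total-protein staining.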

Read-out in test [5]: Monokine induced gamma interferon (MIG), CXCL9 (gene 4283)
The experiment in a line: BSK_KF3CT_MIG: BioMAP Diversity Plus: KF3CT Assay for Monokine induced gamma interferon (MIG) Biomarker Activity (AID 2284248). To be noted: primary human keratinocytes with fibroblasts. Put shortly: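 KF3CT system: keratinocyte/fibroblast co-culture, 24 h post-dose, MIG by ELISA; activity vs DMSO, positive fitting direction.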

Read-out in test [6]: Vascular cell adhesion molecule 1 (VCAM1), VCAM1 (gene 7412)
The experiment in a line: BSK_BF4T_VCAM1: BioMAP Diversity Plus: BF4T Assay for Vascular cell adhesion molecule 1 (VCAM1) Biomarker Activity (AID 2284249). To be noted: primary human bronchial epithelial cells with fibroblasts. Put shortly:
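Human bronchial epithelial cell and dermal fibroblast co-culture exposed 24 h. VCAM-1 measured by ELISA; parallel SRB total-protein staining for cytotoxicity. Fitted in positive direction relative to DMSO.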

Read-out in test [7]: Collagen I, COL1A1 (gene 1277)
The experiment in a line: BSK_hDFCGF_CollagenI: BioMAP Diversity Plus: hDFCGF Assay for Collagen I Biomarker Activity (AID 2284250). To be noted: primary human foreskin fibroblasts. A digest of the protocol:
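Cells were primary human foreskin fibroblasts treated for 24 h. Collagen I levels were then determined by ELISA and compared against DMSO controls.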

Read-out in test [8]: Interferon-inducible T-cell alpha chemoattractant (ITAC), CXCL11 (gene 6373)
The experiment in a line: BSK_hDFCGF_ITAC: BioMAP Diversity Plus: hDFCGF Assay for Interferon-inducible T-cell alpha chemoattractant (ITAC) Biomarker Activity (AID 2284251). To be noted: primary human foreskin fibroblasts. A digest of the protocol:
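Fibroblasts (human foreskin, primary) are treated with chemical, cultured 24 h, then assayed for I-TAC by ELISA. Overt toxicity is checked in parallel cultures by sulforhodamine B staining of total protein at the same time point.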

Read-out in test [9]: Plasminogen activator inhibitor-1 (PAI1), SERPINE1 (gene 5054)
The experiment in a line: BSK_KF3CT_PAI1: BioMAP Diversity Plus: KF3CT Assay for Plasminogen activator inhibitor-1 (PAI1) Biomarker Activity (AID 2284252). To be noted: primary human keratinocytes with fibroblasts. Put shortly:
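Signal is PAI-1 detected by ELISA in a human skin-derived keratinocyte/fibroblast co-culture, 24 h after dosing; DMSO served as negative control and baseline.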

Read-out in test [10]: Monocyte Chemoattractant Protein-1 (MCP1), CCL2 (gene 6347)
The experiment in a line: BSK_IMphg_MCP1: BioMAP Diversity Plus: IMphg Assay for Monocyte Chemoattractant Protein-1 (MCP1) Biomarker Activity (AID 2284253). To be noted: primary human endothelial cells with macrophages. A digest of the protocol:
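Human venular endothelial cells co-cultured with macrophages; MCP-1 measured by ELISA 24 hours post-dose and fitted against DMSO. Cytotoxicity monitored by SRB total-protein staining in parallel cultures.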

Read-out in test [11]: Interleukin-8 (IL8), CXCL8 (gene 3576)
The experiment in a line: BSK_KF3CT_IL8: BioMAP Diversity Plus: KF3CT Assay for Interleukin-8 (IL8) Biomarker Activity (AID 2284254). To be noted: primary human keratinocytes with fibroblasts. Put shortly:
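Chemicals were added to co-cultured human keratinocytes and foreskin fibroblasts, incubated 24 h, then IL-8 was quantified by ELISA. Cytotoxicity was tracked by sulforhodamine B total-protein staining in parallel cultures.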

Read-out in test [12]: Macrophage Inflammatory Protein-1 Alpha (MIP1a), CCL3 (gene 6348)
The experiment in a line: BSK_IMphg_MIP1a: BioMAP Diversity Plus: IMphg Assay for Macrophage Inflammatory Protein-1 Alpha (MIP1a) Biomarker Activity (AID 2284255). To be noted: primary human endothelial cells with macrophages. A digest of the protocol:
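Co-culture of human venular endothelial cells and macrophages exposed to compounds for 24 h; MIP-1a measured by ELISA relative to DMSO. Cytotoxicity assessed in parallel cultures by sulforhodamine B total-protein staining at 560 nm.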

Read-out in test [13]: Plasminogen activator inhibitor-1 (PAI1), SERPINE1 (gene 5054)
The experiment in a line: BSK_MyoF_PAI1: BioMAP Diversity Plus: MyoF Assay for Plasminogen activator inhibitor-1 (PAI1) Biomarker Activity (AID 2284256). To be noted: primary human lung fibroblasts. A digest of the protocol: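 Primary human lung fibroblasts are dosed and incubated 24 h. PAI-1 is then measured by ELISA, while parallel cultures undergo SRB staining for overt cytotoxicity. Increases over DMSO define activity.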

Read-out in test [14]: CD69, CD69 (gene 969)
The experiment in a line: BSK_IMphg_CD69: BioMAP Diversity Plus: IMphg Assay for CD69 Biomarker Activity (AID 2284257). To be noted: primary human endothelial cells with macrophages. Put shortly: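 Human venular endothelial cells co-cultured with macrophages; CD69 quantified by ELISA 24 h after compound addition. Activity fitted in the positive direction relative to DMSO baseline; cytotoxicity tracked in parallel cultures via SRB total-protein staining.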

Read-out in test [15]: Eotaxin 3, CCL26 (gene 10344)
The experiment in a line: BSK_BF4T_Eotaxin3: BioMAP Diversity Plus: BF4T Assay for Eotaxin 3 Biomarker Activity (AID 2284258). To be noted: primary human bronchial epithelial cells with fibroblasts. A digest of the protocol: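 Co-culture of human bronchial epithelial cells and dermal fibroblasts, exposed to chemicals for 24 h versus DMSO. Eotaxin-3 quantified by ELISA; cytotoxicity checked in parallel cultures by sulforhodamine B total-protein staining.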

Read-out in test [16]: Monocyte Chemoattractant Protein-1 (MCP1), CCL2 (gene 6347)
The experiment in a line: BSK_BF4T_MCP1: BioMAP Diversity Plus: BF4T Assay for Monocyte Chemoattractant Protein-1 (MCP1) Biomarker Activity (AID 2284259). To be noted: primary human bronchial epithelial cells with fibroblasts. A digest of the protocol: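 Co-culture of bronchial epithelial cells and dermal fibroblasts dosed with chemical; MCP-1 measured by ELISA 24 h later. Activity fitted in positive direction versus DMSO; cytotoxicity checked by SRB staining in parallel cultures.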

Read-out in test [17]: Intercellular Adhesion Molecule 1 (ICAM1), ICAM1 (gene 3383)
The experiment in a line: BSK_BF4T_ICAM1: BioMAP Diversity Plus: BF4T Assay for Intercellular Adhesion Molecule 1 (ICAM1) Biomarker Activity (AID 2284260). To be noted: primary human bronchial epithelial cells with fibroblasts. Put shortly:
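Co-culture of human bronchial epithelial cells and dermal fibroblasts exposed 24 h to chemical; cell-surface ICAM-1 quantified by ELISA. Parallel SRB total-protein staining assessed cytotoxicity; activity fitted relative to DMSO.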

Read-out in test [18]: Interleukin-8 (IL8), CXCL8 (gene 3576)
The experiment in a line: BSK_MyoF_IL8: BioMAP Diversity Plus: MyoF Assay for Interleukin-8 (IL8) Biomarker Activity (AID 2284261). To be noted: primary human lung fibroblasts. A digest of the protocol:
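IL-8 levels were measured by ELISA in human lung fibroblasts harvested 24 h after compound addition. Responses were analysed as gain of signal over the DMSO baseline.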

Read-out in test [19]: CD90, THY1 (gene 7070)
The experiment in a line: BSK_BF4T_CD90: BioMAP Diversity Plus: BF4T Assay for CD90 Biomarker Activity (AID 2284262). To be noted: primary human bronchial epithelial cells with fibroblasts. A digest of the protocol: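 Co-culture of human bronchial epithelial cells and dermal fibroblasts, 24 h compound exposure. Cell-surface CD90 measured by ELISA relative to DMSO; parallel SRB total-protein staining for cytotoxicity.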

Read-out in test [20]: Interleukin-8 (IL8), CXCL8 (gene 3576)
The experiment in a line: BSK_BF4T_IL8: BioMAP Diversity Plus: BF4T Assay for Interleukin-8 (IL8) Biomarker Activity (AID 2284263). To be noted: primary human bronchial epithelial cells with fibroblasts. Put shortly:
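Human bronchial epithelial cells with dermal fibroblasts co-culture; IL-8 measured by ELISA 24 hours after dosing, fitted vs DMSO. Cytotoxicity tracked in parallel cultures by SRB total-protein staining.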

Consider `CCNS(=O)(=O)C(F)(F)C(F)(F)C(F)(F)C(F)(F)C(F)(F)C(F)(F)C(F)(F)C(F)(F)F`, for which the AC50 is 21.5 µM (active) and 30 µM (active) in [1]; 46.5 µM (active) and 50.8 µM (active) in test [3]; 54.7 µM (active) and 7.29 µM (active) in [4]; 46 µM (active) in test [5]; 15.4 µM (active) and 14.3 µM (active) in test [6]; 46.9 µM (active) and 38.3 µM (active) in test [7]. Also, the AC50 in test [8] was 24.8 µM (active) and 27.5 µM (active); in test [9], 39.7 µM (active) and 39.3 µM (active); in [10], 41.4 µM (active) and 36.9 µM (active); in test [12], 35 µM (active); in test [13] it was 58.4 µM (active) and 51.1 µM (active); in test [14] it was 38.4 µM (active) and 39.2 µM (active). Besides, the half-maximal activity concentration (AC50) was 7.65 µM (active) and 6.97 µM (active) in test [15]; 18.6 µM (active) and 22.6 µM (active) in test [16]; 30 µM (active) and 25 µM (active) in test [17]; 41.5 µM (active) and 45.6 µM (active) in [18]. The outcome in [2], in test [5], in [11], in test [12], in test [19] and in [20] was inactive.
